Assay results from PubChem BioAssay (NCI).
“And” between values parts separate entries of the source, which are not always exact repeats. Identical values can stand only once. This is part of a sample that, as a whole, favours compounds with a hit. Of some 79,000 tested, about 15% had one in any assay. No stated cut-off is given here; in the data, active means growth inhibition above about 70%; inactive means the rest.

How the values were obtained:
[1] = NCI Yeast Anticancer Drug Screen. Data for the rad50 strain (AID 155);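 further: 0% = growth of vehicle-only cultures of the same strain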; details: S. cerevisiae rad50 strain growth inhibition; at 50.0 µM; active compounds read high
Outline: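 Growth of the mutant yeast was measured after compound exposure and referenced to vehicle-treated cultures.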

[2] = NCI Yeast Anticancer Drug Screen. Data for the mec2-1 strain (AID 157); details: S. cerevisiae mec2-1 strain, at 50.0 µM, active compounds read high
Outline: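 Yeast mec2-1 mutant treated with compound. Readout: growth inhibition vs vehicle controls.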

[3] = NCI Yeast Anticancer Drug Screen. Data for the sgs1 mgt1 strain (AID 161);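 further: 0% = growth of cultures given vehicle only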; details: S. cerevisiae sgs1 mgt1 strain, at 50.0 µM, active compounds read high
Outline: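 Mutant yeast exposed to compound; growth scored against vehicle-only wells.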

[4] = NCI Yeast Anticancer Drug Screen. Data for the cln2 rad14 strain (AID 165);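 further: 0% = growth equal to vehicle treated cultures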; details: S. cerevisiae cln2 rad14 strain, at 50.0 µM, active compounds read high
Outline: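 cln2 rad14 yeast strain; compound exposure; growth inhibition read vs vehicle controls.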

[5] = NCI Yeast Anticancer Drug Screen. Data for the bub3 strain (AID 167); details: S. cerevisiae bub3 mutant strain, at 50.0 µM, active compounds read high
Outline: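 Whole-cell yeast assay. The mutant strain was incubated with compounds, and growth inhibition was determined by comparison with vehicle-treated cells.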

[6] = NCI Yeast Anticancer Drug Screen. Data for the mlh1 rad18 strain (AID 175); details: S. cerevisiae mlh1 rad18 strain growth inhibition; at 50.0 µM; active compounds read high
Outline: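 Yeast w/ defined DNA-repair lesions; compound exposure; growth vs vehicle controls → % inhibition.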

Measured: growth inhibition

COc1ccc2c(c1O)-c1cc(O)cc3c1C(C2)NCC3 (stereo unspecified)
inactive: [1] 13.7% | [2] 21.8% | [3] -12.5% | [4] 7.25% | [5] 8.65% | [6] 30.9%

CC(=O)Nc1nccs1.CC(=O)Nc1nccs1.[Cl][Pt][Cl]
inactive: [1] 9% | [2] 5.25% | [3] 8.8% | [4] -1.55% | [5] -1.45% | [6] 5.1%

NC(=O)Cc1ccc([As]=O)cc1 (stereo unspecified)
inactive: [1] 19.6% | [2] 10.1% | [3] 9.05% | [4] 21% | [5] 6.85% | [6] 14.9%

C/C=C/COC(=O)CO[N+](=O)[O-]
inactive: [1] 2% | [2] -4.25% | [3] -5.3% | [4] -12.8% | [5] -0.5% | [6] -0.15%

OCC1OC(n2cnc3cc(Cl)c(Cl)cc32)C(O)C1O (stereo unspecified)
inactive: [1] -1.1% | [2] 13.8% | [3] 21.9% | [4] -19.5% | [5] 6.4% | [6] 5%

CCCCCCCCCl
inactive: [1] 14.7% | [2] -4.7% | [3] 7.75% | [4] 20.1% | [5] 8.4% | [6] -8.5%

CN(C)P(=O)(N(C)C)N(C)CO
inactive: [1] 6.35% | [2] 6.05% | [3] 25.4% | [4] 7.35% | [5] 18.2% | [6] 4.6%

CCCCCCCCCCCCCC[As](=O)(O)O
inactive: [1] 6.4% | [2] 17.9% | [3] 21.3% | [4] 1.65% | [5] 4.5% | [6] 44.5%

C/C=C(\CC)C1(C)C(=O)NC(=O)NC1=O
inactive: [1] 7.4% | [2] 7.8% | [3] -5.7% | [4] 6.35% | [5] 1.4% | [6] -4.1%

CCCN=Cc1ccccc1O.CCCN=Cc1ccccc1O.[Ni]
inactive: [1] 37.5% | [2] 9.4% | [3] 18.6% | [4] -35.9% | [5] 4.85% | [6] 29.8%

CO[C@@]12[C@@H]3N[C@@H]3CN1C1=C(C(=O)C(NCC3CCCO3)=C(C)C1=O)[C@@H]2COC(N)=O (stereo partly specified)
inactive: [1] 24.9% | [2] 16.6% | [3] 6.25% | [4] 17.1% | [5] 3.95% | [6] 23.6%

COC(=O)c1cccc2cc3cccc[n+]3cc12
inactive: [1] 3.7% | [2] -5.5% | [3] -9.3% | [4] -35.3% | [5] -1.05% | [6] 0.75%

C1=C\CCC2SC2CC/1 (stereo unspecified)
inactive: [1] 2.1% | [2] -16.9% | [3] -5.95% | [4] -14.6% | [5] 12.4% | [6] -7.5%

CCOP(=O)(OCC)Oc1ccc([N+](=O)[O-])c(CC)c1
inactive: [1] -2.55% | [2] -3.55% | [3] -0.3% | [4] 3.5% | [5] 18.5% | [6] -8.25%

CC(=O)Nc1ccc(C(=O)O)cc1 (tested in a mixture with another compound)
inactive: [1] -25.9% | [2] -43.6% | [3] -17.4% | [4] 3.65% | [5] -46.2% | [6] -7.75%

O=C1NC(=O)C(C(=O)C(=O)Nc2cc(Cl)ccc2Cl)C(=O)N1
inactive: [1] -7.45% | [2] -25.3% | [3] -20.6% | [4] 4.7% | [5] -22.4% | [6] -12.3%

CC(C)CCC(=O)O[C@H]1CC[C@@]2(C)C(=CC[C@@H]3[C@@H]2CC[C@]2(C)C(=O)CC[C@@H]32)C1
inactive: [1] 26.2% | [2] 8.4% | [3] 11.4% | [4] 17.1% | [5] 1.95% | [6] 23.3%

O=C1NC(=O)C(Br)C(=O)N1 (tested in a mixture with another compound)
inactive: [1] -8.5% | [2] 8.95% | [3] 0.5% | [4] -19.6% | [5] -1.95% | [6] -0.3%

O=C(CF)NCCCl
inactive: [1] -3.45% | [2] -8.8% | [3] -1.65% | [4] 9.5% | [5] 9.65% | [6] 1.45%

O=C(COc1ccc(Cl)c(Cl)c1)Nc1ccc[n+](Cc2ccc(S(=O)(=O)F)cc2Cl)c1
inactive: [1] 52.5% | [2] 27.9% | [3] 17.6% | [4] 58.2% | [5] 4% | [6] 8.5%

C[N+](C)(C)C
inactive: [1] -0.3% and 4.95% and -7% | [2] 14.2% and -39% and -9.3% | [3] -5.75% and -25.2% and 8.3% | [4] -16.5% and 6.35% and 2.35% | [5] 21.4% and -8.1% and 8.75% | [6] -1.65% and -19.1% and -2.9%
